Reference: paper PMC4336329 (PLoS ONE, 2015)
In all, about 310,000 compounds went through this assay and about 14,000 (4.5%) showed an effect of 50% or more. Effects have a minus sign here. Shown is part of a subset that was picked to be rich in strong results.

Target: human ether-à-go-go-related gene (hERG) potassium channel (human, UniProt Q12809)
Test: primary screen, population patch clamp on CHO cells stably expressing hERG; higher = less effect of the substance
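Note: peak tail current of the secondary pulse compared with the same well before compound.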

human ether-à-go-go-related gene (hERG) potassium channel, sequence (Q12809 whole entry, looked up): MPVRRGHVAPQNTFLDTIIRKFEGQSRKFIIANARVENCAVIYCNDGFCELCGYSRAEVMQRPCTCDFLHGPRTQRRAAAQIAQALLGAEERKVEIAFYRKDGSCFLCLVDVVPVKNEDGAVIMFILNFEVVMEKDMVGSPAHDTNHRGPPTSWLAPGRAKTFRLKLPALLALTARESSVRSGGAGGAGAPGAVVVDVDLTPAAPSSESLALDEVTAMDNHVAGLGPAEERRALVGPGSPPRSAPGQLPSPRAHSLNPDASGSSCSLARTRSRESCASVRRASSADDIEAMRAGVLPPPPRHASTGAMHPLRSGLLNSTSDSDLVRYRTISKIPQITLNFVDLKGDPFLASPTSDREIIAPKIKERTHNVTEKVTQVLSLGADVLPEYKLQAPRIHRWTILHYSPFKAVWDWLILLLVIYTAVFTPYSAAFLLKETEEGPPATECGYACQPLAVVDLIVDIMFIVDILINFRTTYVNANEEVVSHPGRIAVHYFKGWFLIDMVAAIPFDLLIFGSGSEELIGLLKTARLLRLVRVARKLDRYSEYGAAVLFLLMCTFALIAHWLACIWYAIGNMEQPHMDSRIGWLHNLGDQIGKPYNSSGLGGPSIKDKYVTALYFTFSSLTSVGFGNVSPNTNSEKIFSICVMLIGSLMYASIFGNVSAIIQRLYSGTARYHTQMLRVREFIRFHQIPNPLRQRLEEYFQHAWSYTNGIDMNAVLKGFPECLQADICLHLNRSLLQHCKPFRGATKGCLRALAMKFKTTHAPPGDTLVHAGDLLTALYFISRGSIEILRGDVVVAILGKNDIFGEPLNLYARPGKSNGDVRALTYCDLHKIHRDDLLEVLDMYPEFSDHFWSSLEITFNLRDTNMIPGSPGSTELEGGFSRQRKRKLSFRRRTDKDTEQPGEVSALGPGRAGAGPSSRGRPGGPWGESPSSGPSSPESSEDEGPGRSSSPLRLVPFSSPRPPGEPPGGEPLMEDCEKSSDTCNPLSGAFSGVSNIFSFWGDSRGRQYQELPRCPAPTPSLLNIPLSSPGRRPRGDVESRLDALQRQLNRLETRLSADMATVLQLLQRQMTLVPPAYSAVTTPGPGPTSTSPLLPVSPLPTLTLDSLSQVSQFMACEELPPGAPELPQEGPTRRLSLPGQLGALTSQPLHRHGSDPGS

| SMILES | hERG current change (%, negative = inhibition) at 10uM [%] |
| --- | --- |
| Cc1ccc(S(=O)(=O)N2CCN(C(=O)c3c(-c4ccccc4)noc3C)CC2)cc1 | -4.97 |
| CCOc1cccc(CN(C)CC2CCCN(CCc3ccc(Cl)cc3)C2)c1O (stereo not shown) | -69.7 |
| Cc1cc(C)cc(OCC(=O)Nc2ccc(N3CCOCC3)cc2N2CCOCC2)c1 | -6.54 |
| Nc1nc(N2CCCCC2)nc(N2CCCCC2)n1 | -78.2 |
| O=C(NCc1cccs1)Nc1ccc(Cl)cc1 | -21.2 |
| Cc1ccc(N2CC(C(=O)N3CCC(C(=O)Nc4ccc(Br)cc4)CC3)CC2=O)cc1 (stereo not shown) | -64.2 |
| Cc1ccc(-c2cc(-c3ccc(C)cc3)[n+](-c3ccc(C(=O)[O-])cc3)c(-c3ccc(C)cc3)c2)cc1 | -26.8 |
| COc1ccc(CNc2ncc(-c3ccc(Cl)cc3)n2C)c(OC)c1OC.O=C(O)C(=O)O | -47 |
| CN(c1ccccc1)S(=O)(=O)c1cccc(C(=O)NCc2ccccc2CN2CCCC2)c1 | -74.6 |
| CCn1ccnc1CN1CCCC(CO)(Cc2cccc(OC)c2)C1 (stereo not shown) | -17.7 |
| CCN(CC)CCCn1c(=S)[nH]c2ccccc2c1=O | -25.7 |
| CCCn1c(SCC(=O)Nc2nnc(C)s2)nnc1-c1ccoc1C | 3.4 |
| C=CCNc1nc(NCCN2CCOCC2)nc(N2CCOCC2)n1 | 18.6 |
| CCCCN(CCCC)CCCNC(=O)C1CC(c2ccc(C(F)(F)F)cc2)=NO1 (stereo not shown) | -72.3 |
| C=CCn1c(SCC(=O)OCC)nc2cc(C(=O)NCc3ccco3)ccc2c1=O | -17.6 |
| CC(C)CN(CCCNC(=O)CN1C(=O)COc2ccc(S(=O)(=O)N3CCCCCC3)cc21)CC(C)C | -52 |
| COc1cc(OC)c(CN2CCCCCCC2)cc1Br | -22.4 |
| COc1cc(NC(=O)c2ccc(COCC(F)(F)F)o2)cc(OC)c1OC | -16.8 |
| Cl.OC(CN1C2=NCCCN2c2ccccc21)c1ccc(Br)cc1 (stereo not shown) | -83.9 |
| O=C(CN(Cc1ccc(Br)cc1)S(=O)(=O)c1ccccc1)NCc1ccccn1 | -42 |
| CCN1CCN(c2ccc(NC(=O)c3ccc4c(c3)OCO4)cc2)CC1 | -54.5 |
| O=C(NCC1CCCO1)c1cccs1 (stereo not shown) | 4.89 |
| O=C(Nc1ccccn1)C1CCN(C(=O)c2ccc(F)cc2)CC1 | 3.81 |

| SMILES | hERG current change (%, negative = inhibition) at 10uM [%] |
| --- | --- |
| CCOC(=O)c1ccc(CN2Cc3ccccc3C2=O)cc1 | 2.17 |
| Cc1ccc(C)c(S(=O)(=O)N/N=C/c2ccc(N(C)C)cc2)c1 | 16.1 |
| O=C(OCc1nc2ccccc2[nH]1)C1CCCCC1 | 2.85 |
| CC1(C)CC(=O)c2cnc(NCC3CCCO3)nc2C1 (stereo not shown) | 7.24 |
| COc1ccc(N(CC(O)Cn2c(C)nc3ccccc32)S(=O)(=O)c2ccc(C)cc2)cc1 (stereo not shown) | -11.5 |
| COc1cccc(NC(=O)C(C)Sc2nnc(C3CC3)n2C2CC2)c1 (stereo not shown) | -67 |
| Cc1cc(-c2nc(C)c(-c3nnc(SCC(=O)Nc4ccc(Cl)cc4)n3C)s2)no1 | 2.4 |
| COc1cc(OC)cc(C(=O)NC2CCCN(Cc3ccc(Cl)cc3)C2)c1 (stereo not shown) | -37.1 |
| Cc1ccccc1Cn1c(CN2CCN(C(=O)c3ccco3)CC2)nc2c1c(=O)n(C)c(=O)n2C | -45 |
| CC1=CC=CC2=NC(=O)CC(C)(C(=O)N(CC(=O)NC3CCCC3)c3ccc(F)cc3)N12 (stereo not shown) | 11.1 |
| CCOC(=O)C1=C(COC(=O)c2cccc(N(C)C)c2)NC(=O)NC1C (stereo not shown) | 2.49 |
| Cc1cccc2c(=O)cc(C(F)(F)F)[nH]c12 | 13.8 |
| O=C(Nc1nnc(S(=O)(=O)N2CCOCC2)s1)c1ccccc1Br | 4.05 |
| Cc1ccc2c(c1)C1CN(C)CCC1N2C(=O)/C=C/c1ccc2c(c1)OCO2 (stereo not shown) | -62.6 |
| Cc1c(-c2ccccc2)cn2c1-c1ccc(C)n1CC2 | -0.42 |
| CCOC(=O)c1cn(CC(=O)Nc2ccc(OC)cc2OC)nn1 | 9.07 |
| Cc1cccn2c(=O)c3cc(C(=O)NC4CCCCC4)c(=N)n(Cc4ccccc4)c3nc12 | -74.6 |
| O=C(OCC(=O)N1CCN(C(=O)c2ccco2)CC1)c1ccc(Cl)cc1 | -38.7 |
| CCCCNC(=O)C(CC)(ONc1ccccc1C(F)(F)F)c1ccccc1 (stereo not shown) | 6.19 |
| CCn1cc(C(=O)NCC(OC)OC)c(=O)c2cc(S(=O)(=O)N3CCC(C)CC3)ccc21 | -28.8 |
| CC1(C)c2[nH]c3ccccc3c2C[C@H]2C(=O)N(N)CC(=O)N21.Cl | 19 |
| COc1ccc(OCCSc2nnc(CCNC(=O)c3ccc(OC)cc3)n2C)cc1 | -6.83 |
| CC1CCN(C(=O)c2cc3ccccc3c(=O)o2)CC1 | 5.74 |
